Source: PubChem BioAssay (NCI)
About 83,000 compounds went through this panel and 20% of them were active in at least one assay; those are over-represented in the sample as a whole.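 Cell lines were cultured in 96-well plates, exposed to a single compound concentration, and assessed for percent growth 48 hours later.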 Active and inactive are the calls of the source. Rule for the calls: active = growth percent below 10; inactive = the rest.

Each compound was assayed on HOP-62 NSCLC (assay: NCI-60 one-dose screen, 48 h (100 = growth as untreated, 0 = no growth, -100 = all killed)). Conditions: 10 µM unless noted.

SMILES	growth
CN(C)C(=S)N=Nc1c(O)[nH]c2ccccc12	10.9% (inactive)
NC(N)=N/N=C(/c1ccccc1)c1ccc(F)cc1	19.7% (inactive)
CC(=O)c1cc2c(N)c(C(=O)Nc3cccc4ccccc34)sc2nc1C	38.9% (inactive)
O=c1ccccc(-c2ccc(Br)cc2)c1O	10.6% (inactive)
CCCCC(=O)OCC1OC(n2cnc3c(=S)nc[nH]c32)C(OC(=O)CCCC)C1OC(=O)CCCC (stereo not drawn)	25.4% (inactive)
CC/C=C\C[C@H]1C/C=C2/C(=O)C=C[C@H]2C/C=C\CCCC(=O)O1	22.5% (inactive)
CCNc1ncnc2c1cnn2C1CCCO1 (stereo not drawn)	99.4% (inactive)
C=C1C(=O)O[C@H]2[C@H]1CC/C(COC(=O)NCCc1ccc(OC)c(OC)c1)=C\CC[C@@]1(C)O[C@@H]21	92.7% (inactive)
O=C(Cc1ccc(/C=C/C(=O)c2ncc[nH]2)cc1)Nc1ccc(F)cc1	20.5% (inactive)
Clc1ccc2c(NCCCNc3nc(-n4ccnc4)nc4ccccc34)ccnc2c1	83% (inactive)
CCc1nc(N)nc(N)c1C#CC(C)c1ccc(-c2ccncc2)cc1Cl (stereo not drawn)	10.3% (inactive)
Cc1cc2c3ccccc3ccc2[n+]2ccccc12	9.19% (active)
COc1ccc(SC2c3ccc(C)cc3Oc3nc(N)c(C#N)c(N)c32)cc1 (stereo not drawn)	-10.6% (active)
NC(=NC1C2CC3CC(C2)CC1C3)Nc1ccc(I)cc1 (stereo not drawn)	12.9% (inactive)
CC(=O)OCCC/C(=C/c1cc2ccccc2c2ccccc12)[N+](=O)[O-]	-61.3% (active)
COc1cc(C(=O)/C=C/c2cccnc2Nc2ccc(Cl)cc2)cc(OC)c1OC	-68.6% (active)
CCOc1ccc(-n2nc(C(=O)Nc3cc(OC)c(OC)c(OC)c3)nc2-c2cc(OC)c(OC)c(OC)c2)cc1	95.7% (inactive)
CC(=O)Oc1ccc(Cl)cc1CN(C(C)=O)C1CCCCC1	102% (inactive)
COc1cc(-c2nn(-c3ccc(Br)cc3)cc2C(=O)O)ccc1O	96.3% (inactive)
COc1cc2nnc3c4cccnc4[nH]c3c2cc1OC	96.9% (inactive)

SMILES	growth
CCNC(=O)Oc1ccc(/C(=C(\C)c2ccc(Cl)cc2)c2ccc(OCCN(CC)CC)cc2)cc1	54.6% (inactive)
CCc1nc(N)nc(N)c1C#CC(C)c1cc(-c2ccnc(C)c2)c2oc(C)nc2c1 (stereo not drawn)	-2.79% (active)
CC1=C(O)C(=O)C(C(C#N)(C#N)C(C#N)C#N)C1 (stereo not drawn)	108% (inactive)
CN(C)c1ccc(NC(=O)c2ccc(/C=C/C(=O)c3ncc[nH]3)cc2)cc1	54.7% (inactive)
CN(C)c1ccc(N=Nc2ccccn2)c(O)c1	7.8% (active)
O=C1C=CC(=O)N1c1ccc2c(c1)Cc1cc(F)ccc1-2	93.8% (inactive)
CCCCn1cnc2c(Sc3c([N+](=O)[O-])ncn3C)nc(N)nc21	94.7% (inactive)
NC(CSC(c1ccccc1)(c1ccccc1)c1ccc(Cl)cc1)C(=O)O (stereo not drawn)	27.5% (inactive)
Oc1ccc(N=Cc2ccccc2O)cc1	93.6% (inactive)
Clc1ccc2c(NCCNc3nc(N4CCCCC4)nc4ccccc34)ccnc2c1	-18.2% (active)
CCN1CCN(c2nc(NCCCNc3ccnc4cc(Cl)ccc34)c3ccccc3n2)CC1	32.4% (inactive)
CCOC(=O)c1sc(Nc2ccc(Cl)cc2)nc1C	28.3% (inactive)
CN1C(=O)C2(SCC(C(=O)NCc3ccccc3)N2C(=O)C2CCCCC2)c2ccccc21 (stereo not drawn)	98.2% (inactive)
CSc1ccc(-c2ccccc(=O)c2O)cc1	3.95% (active)
CC(=O)c1cc2c(N)c(C(=O)Nc3cccc(F)c3C)sc2nc1C	73.8% (inactive)
COc1ccc2c(c1)C(=O)/C(=C/c1ccccn1)CC2	105% (inactive)
O=C(Cc1ccc(/C=C/C(=O)c2ncc[nH]2)cc1)Nc1ccccc1	49.9% (inactive)
COc1cccc2c1C(=O)c1c(O)c3c(c(O)c1C2=O)C[C@](O)(C(=O)CO)C[C@H]3O[C@@H]1C[C@@H](NC(=O)CCCN(C)C2(c3ccc(F)cc3)CC3CCC2C3)[C@H](O)[C@@H](C)O1 (stereo partly drawn)	58.5% (inactive)
COc1cccc2c1C(=O)c1c(O)c3c(c(O)c1C2=O)C[C@](O)(C(=O)CO)C[C@H]3O[C@@H]1C[C@@H](NC(=O)CCCCCN(C)C2(c3ccc(F)cc3)CC3CCC2C3)[C@H](O)[C@@H](C)O1 (stereo partly drawn)	46.9% (inactive)

These compounds were tested on NCI-H460 lung in the same assay as above. Conditions: 10 µM unless noted.

SMILES	growth
CN(C)C(=S)N=Nc1c(O)[nH]c2ccccc12	-4.55% (active)
NC(N)=N/N=C(/c1ccccc1)c1ccc(F)cc1	6.84% (active)
CC(=O)c1cc2c(N)c(C(=O)Nc3cccc4ccccc34)sc2nc1C	7.21% (active)
O=c1ccccc(-c2ccc(Br)cc2)c1O	2.75% (active)
CCCCC(=O)OCC1OC(n2cnc3c(=S)nc[nH]c32)C(OC(=O)CCCC)C1OC(=O)CCCC (stereo not drawn)	30.3% (inactive)
CC/C=C\C[C@H]1C/C=C2/C(=O)C=C[C@H]2C/C=C\CCCC(=O)O1	27.4% (inactive)
CCNc1ncnc2c1cnn2C1CCCO1 (stereo not drawn)	105% (inactive)
C=C1C(=O)O[C@H]2[C@H]1CC/C(COC(=O)NCCc1ccc(OC)c(OC)c1)=C\CC[C@@]1(C)O[C@@H]21	93.9% (inactive)
O=C(Cc1ccc(/C=C/C(=O)c2ncc[nH]2)cc1)Nc1ccc(F)cc1	1.46% (active)
Clc1ccc2c(NCCCNc3nc(-n4ccnc4)nc4ccccc34)ccnc2c1	95.2% (inactive)
CCc1nc(N)nc(N)c1C#CC(C)c1ccc(-c2ccncc2)cc1Cl (stereo not drawn)	5.02% (active)
Cc1cc2c3ccccc3ccc2[n+]2ccccc12	63.1% (inactive)
COc1ccc(SC2c3ccc(C)cc3Oc3nc(N)c(C#N)c(N)c32)cc1 (stereo not drawn)	-49.6% (active)
NC(=NC1C2CC3CC(C2)CC1C3)Nc1ccc(I)cc1 (stereo not drawn)	55.2% (inactive)
CC(=O)OCCC/C(=C/c1cc2ccccc2c2ccccc12)[N+](=O)[O-]	-18.5% (active)
COc1cc(C(=O)/C=C/c2cccnc2Nc2ccc(Cl)cc2)cc(OC)c1OC	4.24% (active)
CCOc1ccc(-n2nc(C(=O)Nc3cc(OC)c(OC)c(OC)c3)nc2-c2cc(OC)c(OC)c(OC)c2)cc1	92.1% (inactive)
CC(=O)Oc1ccc(Cl)cc1CN(C(C)=O)C1CCCCC1	114% (inactive)
COc1cc(-c2nn(-c3ccc(Br)cc3)cc2C(=O)O)ccc1O	103% (inactive)
COc1cc2nnc3c4cccnc4[nH]c3c2cc1OC	25.6% (inactive)

SMILES	growth
CCNC(=O)Oc1ccc(/C(=C(\C)c2ccc(Cl)cc2)c2ccc(OCCN(CC)CC)cc2)cc1	7.6% (active)
CCc1nc(N)nc(N)c1C#CC(C)c1cc(-c2ccnc(C)c2)c2oc(C)nc2c1 (stereo not drawn)	2.7% (active)
CC1=C(O)C(=O)C(C(C#N)(C#N)C(C#N)C#N)C1 (stereo not drawn)	102% (inactive)
CN(C)c1ccc(NC(=O)c2ccc(/C=C/C(=O)c3ncc[nH]3)cc2)cc1	25.4% (inactive)
CN(C)c1ccc(N=Nc2ccccn2)c(O)c1	5.5% (active)
O=C1C=CC(=O)N1c1ccc2c(c1)Cc1cc(F)ccc1-2	111% (inactive)
CCCCn1cnc2c(Sc3c([N+](=O)[O-])ncn3C)nc(N)nc21	106% (inactive)
NC(CSC(c1ccccc1)(c1ccccc1)c1ccc(Cl)cc1)C(=O)O (stereo not drawn)	7.15% (active)
Oc1ccc(N=Cc2ccccc2O)cc1	96.4% (inactive)
Clc1ccc2c(NCCNc3nc(N4CCCCC4)nc4ccccc34)ccnc2c1	-39.4% (active)
CCN1CCN(c2nc(NCCCNc3ccnc4cc(Cl)ccc34)c3ccccc3n2)CC1	16.3% (inactive)
CCOC(=O)c1sc(Nc2ccc(Cl)cc2)nc1C	19.3% (inactive)
CN1C(=O)C2(SCC(C(=O)NCc3ccccc3)N2C(=O)C2CCCCC2)c2ccccc21 (stereo not drawn)	96% (inactive)
CSc1ccc(-c2ccccc(=O)c2O)cc1	2.89% (active)
CC(=O)c1cc2c(N)c(C(=O)Nc3cccc(F)c3C)sc2nc1C	83.1% (inactive)
COc1ccc2c(c1)C(=O)/C(=C/c1ccccn1)CC2	97.8% (inactive)
O=C(Cc1ccc(/C=C/C(=O)c2ncc[nH]2)cc1)Nc1ccccc1	11.7% (inactive)
COc1cccc2c1C(=O)c1c(O)c3c(c(O)c1C2=O)C[C@](O)(C(=O)CO)C[C@H]3O[C@@H]1C[C@@H](NC(=O)CCCN(C)C2(c3ccc(F)cc3)CC3CCC2C3)[C@H](O)[C@@H](C)O1 (stereo partly drawn)	-86.8% (active)
COc1cccc2c1C(=O)c1c(O)c3c(c(O)c1C2=O)C[C@](O)(C(=O)CO)C[C@H]3O[C@@H]1C[C@@H](NC(=O)CCCCCN(C)C2(c3ccc(F)cc3)CC3CCC2C3)[C@H](O)[C@@H](C)O1 (stereo partly drawn)	-84.2% (active)
